Active and inactive are the calls of the source.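 How the source made its calls: active means calcium response above 60% of the acetylcholine maximum at human M5, as a positive modulator; inactive means the rest.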
molecular target: Muscarinic acetylcholine receptor M5 (Homo sapiens) (UniProt P08912); assay: M5 muscarinic receptor positive allosteric modulators, cell-based, single concentration, CHO-K1 hM5, calcium flux (AID 743100); settings: CHO-K1 hM5, Fluo-4 calcium flux, ACh EC20, hits give high values; at 10 µM unless noted
Sequence (P08912 whole entry, looked up): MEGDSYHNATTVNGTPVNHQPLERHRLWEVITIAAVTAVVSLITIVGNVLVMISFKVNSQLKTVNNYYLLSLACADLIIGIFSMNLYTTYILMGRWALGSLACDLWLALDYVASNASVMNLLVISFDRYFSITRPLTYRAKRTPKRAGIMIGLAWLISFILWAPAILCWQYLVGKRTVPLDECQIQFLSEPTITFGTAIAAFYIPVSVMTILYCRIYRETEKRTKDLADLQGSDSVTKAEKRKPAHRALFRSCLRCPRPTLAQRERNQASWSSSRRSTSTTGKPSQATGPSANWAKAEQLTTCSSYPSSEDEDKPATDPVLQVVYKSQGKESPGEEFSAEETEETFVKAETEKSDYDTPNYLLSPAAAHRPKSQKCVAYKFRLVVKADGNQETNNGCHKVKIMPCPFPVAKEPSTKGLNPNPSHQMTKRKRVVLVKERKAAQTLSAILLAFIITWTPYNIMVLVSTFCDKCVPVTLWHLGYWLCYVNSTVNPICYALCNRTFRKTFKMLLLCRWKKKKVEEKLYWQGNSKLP

% ACh max response, inactive:
CCN(Cc1ccccc1C(F)(F)F)C(=O)C1(F)CCN(S(=O)(=O)c2ccc3occc3c2)CC1 54%
CCN(Cc1ccccc1)C(=O)C1CCN(S(=O)(=O)c2ccccc2OC)CC1 28.1% [at 30 µM]
CCNC(=O)C1(Cc2ccccc2)CCN(S(=O)(=O)c2ccc3occc3c2)CC1 22.2%
CCN(Cc1ccccc1)C(=O)C1CCN(S(=O)(=O)c2ccc(C(C)=O)cc2)CC1 58.4% [at 30 µM]
CCN(Cc1ccccc1)C(=O)C1CCN(S(=O)(=O)c2ccccc2C(F)(F)F)CC1 21.7% [at 30 µM]
O=C(NCc1ccccc1)C1(Cc2ccccc2)CCN(S(=O)(=O)c2ccc3occc3c2)CC1 20.1%
CCN(Cc1cccnc1)C(=O)C1CCN(S(=O)(=O)c2ccc3cn[nH]c3c2)CC1 19.8%
CCN(Cc1ccccc1)C(=O)C1CCN(S(=O)(=O)c2ccc3nn(C)cc3c2)CC1 51.4%
CCN(Cc1ccccc1)C(=O)C1CCN(S(=O)(=O)c2ccc(C(F)(F)F)nc2)CC1 56.9% [at 30 µM]
CCN([C@H](C)c1ccccc1)S(=O)(=O)C1CCN(C(=O)c2ccc3[nH]ncc3c2)CC1 26.9%
CCN(Cc1ccccc1C#N)C(=O)C1CCN(S(=O)(=O)c2ccc3cn[nH]c3c2)CC1 36.8%
CCN(Cc1ccccc1)C(=O)C1CCN(S(=O)(=O)c2ccc(F)cc2)CC1 56.2% [at 30 µM]
CCN(Cc1ccc(-c2ccccc2)cc1)C(=O)C1CCN(S(=O)(=O)c2ccc3cn[nH]c3c2)CC1 24.8%
CCN(CC1CCN(S(=O)(=O)c2ccc(OC)cc2)CC1)C(=O)c1ccccc1 15.2%
CCN(Cc1cccc(C#N)c1)C(=O)C1CCN(S(=O)(=O)c2ccc3cn[nH]c3c2)CC1 46.2%
CCN(Cc1ccccc1)C(=O)C1CCN(S(=O)(=O)Cc2cccc(C(F)(F)F)c2)CC1 25.5% [at 30 µM]
CCN(Cc1cc(F)ccc1F)C(=O)C1CCN(S(=O)(=O)c2ccc3cn[nH]c3c2)CC1 57.2%
CCN(Cc1ccc(Oc2ccccc2)cc1)C(=O)C1CCN(S(=O)(=O)c2ccc3cn[nH]c3c2)CC1 39.1%
CCN(Cc1ccccc1)C(=O)C1CCN(S(=O)(=O)CC(C)C)CC1 21.3% [at 30 µM]
CCN(Cc1ccccc1)C(=O)C1CCN(S(=O)(=O)c2cccnc2Cl)CC1 30% [at 30 µM]
CCN(Cc1ccccc1)C(=O)C1CCN(S(=O)(=O)c2cccc3c2OCCO3)CC1 48% [at 30 µM]

% ACh max response, active:
CCN(Cc1ccccc1)C(=O)C1CCN(S(=O)(=O)c2ccc3cn(C)nc3c2)CC1 64.9%
CCN(Cc1cccc(F)c1F)C(=O)C1CCN(S(=O)(=O)c2ccc3cn[nH]c3c2)CC1 63.7%
CCN(Cc1ccccc1)C(=O)C1CCN(S(=O)(=O)c2ccc(OC(F)(F)F)cc2)CC1 71.7% [at 30 µM]
CCN(Cc1ccccc1OC)C(=O)C1CCN(S(=O)(=O)c2ccc3cn[nH]c3c2)CC1 84.5%
CCCc1ccc(S(=O)(=O)N2CCC(C(=O)N(CC)Cc3ccccc3)CC2)cc1 62.9% [at 30 µM]
CCN(Cc1ccccc1)C(=O)C1CCN(S(=O)(=O)c2ccc(C(C)C)cc2)CC1 66.7% [at 30 µM]
CCN(Cc1ccccc1OC(F)(F)F)C(=O)C1CCN(S(=O)(=O)c2ccc3cn[nH]c3c2)CC1 73.2%
CCN(Cc1ccccc1)C(=O)C1CCN(S(=O)(=O)c2cccc(C)c2)CC1 63.8% [at 30 µM]
CCN(Cc1ccccc1)C(=O)C1CCN(S(=O)(=O)c2ccc3[nH]ncc3c2)CC1 84.3% [at 30 µM]
CCN(Cc1ccccc1)C(=O)C1CCN(S(=O)(=O)c2ccc(OC)nc2)CC1 62.5% [at 30 µM]
CCN(Cc1ccccc1)C(=O)C1CCN(S(=O)(=O)c2ccncc2)CC1 24.6%
CCN(C(=O)C1CCN(S(=O)(=O)c2ccc3c(c2)CCO3)CC1)[C@H](C)c1ccccc1 97.5%
